Screening data deposited in PubChem BioAssay by The Scripps Research Institute Molecular Screening Center.
TR-FRET SRC-2 ct – flags TR-FRET format artefacts in PPARgamma SRC-2 recruitment agonist screen | TR-FRET artefact counter-screen; hits give high values | TR-FRET ratio at 8 µM | 200,000 compounds, 0.4% hits
SRC1 TRFRET art – counter-screen for PPARgamma SRC-1 recruitment agonists: TR-FRET artefact | 99,000 compounds, 0.34% hits | TR-FRET detection artefact counter-screen, emission ratio; hits give high values | TR-FRET ratio at 8 µM | AID 1051; in the data active means TR-FRET ratio above about 2300
PPARg SRC-2 ag – PPARgamma-driven SRC-2 recruitment agonism; AID 1032; PPARgamma LBD-SRC-2 recruitment, biochemical; 200,000 compounds, 0.34% hits; activation, % at 8 µM; P37231; in the data active means activation above about 22%;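 further: 0% = vehicle and 100% = reference agonist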
Target sequence (P37231 whole entry, looked up, the tested form may be a part): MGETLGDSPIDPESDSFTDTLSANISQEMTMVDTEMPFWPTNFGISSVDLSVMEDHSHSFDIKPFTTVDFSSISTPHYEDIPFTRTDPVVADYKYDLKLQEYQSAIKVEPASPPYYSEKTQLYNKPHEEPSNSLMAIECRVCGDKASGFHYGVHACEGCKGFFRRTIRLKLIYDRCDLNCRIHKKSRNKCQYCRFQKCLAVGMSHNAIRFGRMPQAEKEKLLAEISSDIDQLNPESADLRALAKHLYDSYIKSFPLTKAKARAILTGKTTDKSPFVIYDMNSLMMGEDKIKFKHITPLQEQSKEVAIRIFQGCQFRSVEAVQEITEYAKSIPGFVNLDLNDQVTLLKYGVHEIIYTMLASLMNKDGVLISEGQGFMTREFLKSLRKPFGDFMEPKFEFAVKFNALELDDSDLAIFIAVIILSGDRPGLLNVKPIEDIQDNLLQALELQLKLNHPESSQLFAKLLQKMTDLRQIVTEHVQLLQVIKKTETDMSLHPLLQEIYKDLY
PPARg SRC-1 ag – promotes SRC-1 coactivator recruitment by human PPARgamma | PPARgamma-SRC-1 coactivator recruitment biochemical assay | AID 631 | P37231 | 200,000 compounds, 0.41% hits | activation, % at 8 µM; in the data active means activation above about 19%;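 further: 0% = DMSO and 100% = reference agonist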
PPARg SRC3 recr – agonists of human PPARgamma SRC-3 coactivator recruitment; P37231; biochemical PPARgamma/SRC-3 coactivator recruitment assay; activation, % at 8 µM; 200,000 compounds, 0.26% hits; AID 731; in the data active means activation above about 23%;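 further: 0% = DMSO and 100% = reference agonist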
SRC3 TRFRET art – counter-screen for PPARgamma SRC-3 recruitment agonists: TR-FRET artefact | PPARgamma/SRC-3 format; hits give high values | TR-FRET ratio at 8 µM | 99,000 compounds, 0.39% hits
PPARg SRC2 conf – human PPARgamma SRC-2 recruitment agonism, confirmation | biochemical SRC-2 recruitment by PPARgamma | activation, % at 8 µM | 790 compounds, 52% hits | shares compounds with PPARg SRC3 recr; in the data active means activation above about 22%;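 further: 0% = vehicle alone and 100% = reference agonist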
PPARg SRC1 conf – human PPARgamma SRC-1 recruitment agonism, confirmation; activation, % at 8 µM; AID 1300; 790 compounds, 43% hits; PPARgamma–SRC-1 coactivator recruitment biochemical assay; shares compounds with PPARg SRC3 recr; in the data active means activation above about 20%;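 further: 0% = vehicle wells and 100% = reference agonist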
PPARg SRC3 ag – confirmation of agonists of SRC-3 recruitment by human PPARgamma. biochemical PPARgamma-SRC-3 coactivator recruitment, agonist mode. shares compounds with PPARg SRC3 recr. 790 compounds, 29% hits. activation, % at 8 µM; in the data active means activation above about 24%;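 further: 0% = vehicle wells and 100% = reference agonist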
Numbers without * were called inactive; · = no result shown. Compounds with a hit are over-represented: about 0.84% of the library has one in this group of screens. Unless noted, no stated cut-off is given here; in the data, active means TR-FRET ratio above about 2000; inactive means the rest.

SMILES	TR-FRET SRC-2 ct	SRC1 TRFRET art	PPARg SRC-2 ag	PPARg SRC-1 ag	PPARg SRC3 recr	SRC3 TRFRET art	PPARg SRC2 conf	PPARg SRC1 conf	PPARg SRC3 ag
CCNC(=O)c1ccccc1SCc1ccccc1	1479	1740	2.4	-3.1	0.8	1473	·	·	·
Cc1ccccc1-c1n[nH]c(=S)o1	3075*	·	67.5*	46.1*	79.2*	·	49.9*	33.5*	35.6*
Cc1ccc2nc(NC(=S)NC(=O)c3ccco3)sc2c1	2308*	2516*	28.8*	21.6*	18.9	2144*	55.7*	44.0*	37.2*
COc1ccc(C2CC(c3ccc(Br)cc3)=NN2C(=S)Nc2ccccc2)cc1 (stereo not drawn)	2406*	2916*	26.5*	28.0*	22.2	2737*	43.5*	38.7*	26.0*
COc1ccccc1/C=C/C1=NC(=C\C=C/c2ccccc2)/C(=O)O1	1610	1863	11.6	16.3	40.6*	1622	6.1	4.6	12.5
CSc1nc(Sc2ccccc2Cl)c2ccccc2n1	2566*	·	53.6*	26.0*	48.1*	·	34.2*	21.9*	24.4*
CCCCNC(=O)CSc1cc(=O)n(C)c2ccccc12	2320*	·	40.8*	33.2*	43.0*	·	31.3*	19.6*	21.1
COc1ccc(N2CCN(C(CNC(=O)c3ccco3)c3cccnc3)CC2)cc1 (stereo not drawn)	1659	·	-0.9	2.2	-1.8	·	·	·	·
Cc1ccc(-n2c(-c3cccc(C)c3)n[nH]c2=S)cc1	1998*	·	32.2*	19.8*	36.3*	·	29.7*	22.1*	21.4
COc1ccc(CNC(=O)COC(=O)c2cc(-c3ccc(Cl)s3)nc3ccccc23)cc1	2696*	·	22.9*	12.8	17.4	·	19.9	15.6	12.5
Cc1ccc(OCc2nnc(SCC(=O)Nc3ccc4c(c3)OCCO4)n2Cc2ccco2)cc1	1417	·	1.0	1.8	-4.5	·	·	·	·
CCN(CC)c1ccc(NC(=O)CSc2nnc(N)s2)cc1C	1642	·	2.2	19.6*	15.4	·	-1.7	-3.1	0.1
CCN(CC)c1ccc(NC(=O)/C=C/c2cc(Br)ccc2OC)cc1	1525	·	17.3	23.8*	12.8	·	1.3	4.0	3.1
O=S(=O)(Cc1ccc(Cl)cc1)c1ccccc1-c1nnc(-c2ccccc2)o1	2006*	·	25.7*	10.1	17.4	·	0.6	3.4	-0.2
CC[n+]1ccc(/C=C/c2ccc(N(C)C)cc2)c2ccccc21	4436*	4146*	109.2*	149.3*	124.8*	4546*	159.9*	119.0*	105.0*
CC1(C(=O)NCCN2CCOCC2)C=CCN1C(=O)c1ccccc1 (stereo not drawn)	1474	1692	12.2	6.9	1.9	1548	·	·	·
Cc1ccc(-c2nc(N)n(S(C)(=O)=O)n2)cc1	1380	·	11.2	-5.8	-6.8	·	·	·	·
Cn1c(N=Nc2ccc(N3CCOCC3)cc2)[n+](C)c2ccccc21	2551*	2668*	52.6*	42.9*	38.6*	2227*	21.8	18.4	16.8
COCCCn1c(=S)[nH]c2sc3c(c2c1=O)CCCS3	2732*	3194*	44.3*	43.1*	35.7*	2497*	56.7*	39.9*	38.4*
O=C(CCn1cnc2ccccc21)N/N=C/c1ccccc1O	1621	1676	13.2	-3.4	-3.4	1717	·	·	·
CCCCNC(=O)CSc1nc2ccccc2n1S(=O)(=O)c1ccc(Cl)cc1	1627	1668	-0.4	-3.9	3.6	1560	·	·	·
COC(=O)c1c(NC(=S)Nc2ccc(CC(=O)O)cc2)sc(C)c1C	1741	2214	11.3	22.4*	10.2	1747	50.3*	36.2*	31.1*
CCOC(=O)c1c(NC(=S)Nc2ccc(OC)cc2)sc2c1CCC2	1599	1583	7.5	-0.3	1.0	1631	·	·	·
Cc1ccc(CSc2nc3ccsc3c(=O)n2Cc2ccccn2)cc1	1672	1891	6.9	1.1	5.2	1669	·	·	·
C(=N\Nc1nc2ccccc2[nH]1)/c1cccs1	1564	·	10.0	14.8	28.2*	·	10.3	10.9	6.6
SMILES	TR-FRET SRC-2 ct	SRC1 TRFRET art	PPARg SRC-2 ag	PPARg SRC-1 ag	PPARg SRC3 recr	SRC3 TRFRET art	PPARg SRC2 conf	PPARg SRC1 conf	PPARg SRC3 ag
CCOC(=O)c1sc2nc(C)n(N)c(=O)c2c1C	1780	1913	5.8	8.7	6.1	1653	·	·	·
Cc1cc(Br)c2nc3c(c(C(=O)O)c2c1)CCCCC3	4070*	3214*	97.5*	53.0*	50.2*	4157*	67.0*	43.3*	46.9*
COc1ccc(Br)cc1CNc1ccc(O)cc1	1752	·	23.4*	10.1	18.4	·	7.0	4.8	6.0
CCc1nc2ccc(C(=O)Nc3nnc(C)s3)cc2nc1CC	1452	6131*	-2.5	477.8*	2.2	1708	·	·	·
COc1cccc(NC(=O)CN(C)C(C)C(=O)Nc2cc([N+](=O)[O-])ccc2Cl)c1 (stereo not drawn)	1856	1760	4.6	9.5	2.9	1518	·	·	·
O=C(Cc1cccc2ccccc12)Nc1ccc(-c2cc3ccccc3oc2=O)cc1	2296*	·	7.7	24.4*	10.8	·	23.9*	17.9	10.1
O=C1N/C(=C/c2ccsc2)C(=O)N1c1ccccc1	1620	1792	-5.0	9.6	-0.6	1473	·	·	·
Nc1ccc(-c2nc3ccc(N)cc3[nH]2)cc1	1836	2123	17.9	31.1*	7.8	2018	2.7	12.2	3.3
Cc1ccccc1C(=O)N1CCc2cc(-c3nc(NC(=O)Cc4ccc5c(c4)OCO5)sc3C)ccc21	2157*	2310	2.3	9.3	9.1	2401*	·	·	·
CCCCN(C(=S)Nc1cccc(SC)c1)C1CCN(C(C)=O)CC1	1410	1675	-5.9	6.4	-0.1	1695	·	·	·
COc1cccc(-n2ccnc2SCC(=O)Nc2cc(C)on2)c1	1601	1718	6.9	5.8	1.9	1536	·	·	·
CCN1CCN(CCCNc2ncnc3nc[nH]c23)CC1	1575	2118	2.7	4.5	5.0	1626	·	·	·
CC(=O)Nc1cc(NC(=O)CCCC(=O)O)ccc1Cl	1633	·	-5.6	-0.2	-10.5	·	·	·	·
C=CCn1c(SCC(=O)c2cccs2)nnc1-c1cccc(OC)c1	1641	1889	2.3	2.5	1.0	1658	·	·	·
Cn1c(=O)cc(OCCCC(=O)N2CCN(c3ccccc3)CC2)c2ccccc21	1446	·	9.9	3.9	3.0	·	·	·	·
O=C(Nc1cccc(C(F)(F)F)c1)c1cc(-c2ccc(F)cc2)on1	1530	·	5.0	-2.5	-7.1	·	·	·	·
S=c1nc(SCc2ccccc2)[nH]c2ccccc12	2041*	2318*	21.2	-2.0	14.6	2007	·	·	·
CCOc1cc(CNc2ccc(N(C)C)cc2)cc(Br)c1OCC(=O)NC(C)(C)C	3290*	·	123.4*	55.4*	127.8*	·	3.5	0.3	2.7
